In the library only some 1.9% were active in any assay of this set; here they are far more common.
LYPLA1 inh – LYPLA1 (human) inhibition in PME1 counter-screen | inhibition, % at 5.9 µM | recombinant LYPLA1, FP-Rh probe fluorescence polarization | 320,000 tested, 0.16% active | O75608;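 active = inhibition above the mean of all tested compounds plus 3 SD, set per campaign, cut at about 14% in these data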;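 also: inhibitors block serine hydrolase probe labeling of LYPLA1 so polarization falls; 0% = enzyme with DMSO and 100% = wells lacking LYPLA1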
Target sequence (O75608 whole entry, looked up): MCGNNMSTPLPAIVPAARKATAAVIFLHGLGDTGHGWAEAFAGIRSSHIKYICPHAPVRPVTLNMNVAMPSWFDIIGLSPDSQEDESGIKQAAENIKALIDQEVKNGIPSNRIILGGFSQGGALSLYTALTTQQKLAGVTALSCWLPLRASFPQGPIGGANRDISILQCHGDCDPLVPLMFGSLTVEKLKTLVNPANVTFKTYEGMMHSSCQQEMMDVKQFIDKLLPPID
PME-1 primary – blocks human protein phosphatase methylesterase 1 | Q9Y570 | recombinant PME-1, FP-Rh probe fluorescence polarization | inhibition, % at 5.9 µM | 320,000 tested, 0.53% active;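 active = inhibition above the campaign mean of all compounds plus 3 SD, cut at about 26% in these data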;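 also: competitive labeling of PME-1 active site by serine hydrolase directed probe; 0% = PME-1 with DMSO and 100% = wells lacking PME-1 enzyme; inhibitors block probe labeling so polarization falls and inhibition rises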
Fam108B counter – counter-screen for RBBP9 inhibitors: inhibitors of mouse Fam108B; AID 1947; recombinant Fam108B, FP-Rh probe fluorescence polarization; 300,000 tested, 0.33% active; inhibition, % at 9.51 µM;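 active = inhibition above the screen mean inhibition plus 3 SD, computed separately per campaign, cut at about 18% in these data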;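 also: inhibitors lower polarization as less probe binds the enzyme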
LYPLA2 inh – counter-screen for PME1 inhibitors: inhibitors of human LYPLA2; O95372; recombinant LYPLA2, FP-Rh probe fluorescence polarization; inhibition, % at 5.9 µM; 320,000 tested, 0.38% active; AID 2177;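 active = inhibition above the screen-wide mean plus 3 SD, limit set per campaign, cut at about 26% in these data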;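 also: 0% = LYPLA2 with DMSO and 100% = wells lacking LYPLA2 enzyme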
GSTO1 counter – GSTO1 inhibition, counter-screen for RBBP9 inhibitors. recombinant GSTO1, activity-based probe fluorescence polarization. inhibition, % at 5.96 µM. 300,000 tested, 1.1% active. AID 1974. P78417;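 active = inhibition above the campaign mean inhibition plus 3 SD, cut at about 35% in these data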;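 also: 0% = GSTO1-1 with DMSO and 100% = wells lacking GSTO1-1 enzyme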
Target sequence (P78417 whole entry, looked up): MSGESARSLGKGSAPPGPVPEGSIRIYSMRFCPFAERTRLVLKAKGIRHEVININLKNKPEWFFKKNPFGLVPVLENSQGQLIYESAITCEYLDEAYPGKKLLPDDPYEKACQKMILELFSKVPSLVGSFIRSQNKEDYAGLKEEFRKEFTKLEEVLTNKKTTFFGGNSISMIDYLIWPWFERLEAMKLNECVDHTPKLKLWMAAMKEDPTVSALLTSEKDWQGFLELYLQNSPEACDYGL
PREPL inh – inhibits the human prolyl oligopeptidase-like enzyme | Q4J6C6 | recombinant PREPL, fluorescence polarization activity-based probe | inhibition, % at 5.96 µM | 320,000 tested, 0.68% active | AID 2751; in the data active = inhibition above about 43%;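 also: 0% = enzyme with DMSO and 100% = wells lacking enzyme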
LYPLA1 confirm – LYPLA1 (human) inhibition, confirmation counter-screen | inhibition, % at 5.9 µM | recombinant LYPLA1, FP-Rh probe fluorescence polarization | shares compounds with LYPLA1 inh | 480 tested, 69% active;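 active = mean inhibition across replicates above the hit cutoff set in the primary screen, cut at about 15% in these data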;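 also: loss of FP-Rh probe labeling of LYPLA1 seen as lower polarization; 0% = LYPLA1 with DMSO and 100% = wells lacking LYPLA1 enzyme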
An asterisk follows results filed as active.

How did Cc1ccc(OCc2cc(C(=O)N(C)Cc3cnn(-c4ccccc4C)c3)no2)cn1 do in these assays?
LYPLA1 inh: 27*; PME-1 primary: -16; Fam108B counter: 4; LYPLA2 inh: 14; GSTO1 counter: -3; PREPL inh: 4; LYPLA1 confirm: 29*

How did Cc1ccc(OCC(=O)N2CCN(c3ccc([N+](=O)[O-])c(N4CCOCC4)c3)CC2)cc1 do in these assays?
LYPLA1 inh: 41*; PME-1 primary: -4; Fam108B counter: 1; LYPLA2 inh: 8; GSTO1 counter: 14; PREPL inh: 27; LYPLA1 confirm: 49*

How did CCc1nc(Nc2ccncc2)c2oc3ccccc3c2n1 do in these assays?
LYPLA1 inh: -2; PME-1 primary: 1; Fam108B counter: 0; LYPLA2 inh: 4; GSTO1 counter: -22; PREPL inh: -1

What do the screens show for `CC(C)Sc1nnc([C@H](Cc2c[nH]c3ccccc23)NC(=O)OC(C)(C)C)o1`?
LYPLA1 inh: 46*; PME-1 primary: -6; Fam108B counter: 1; LYPLA2 inh: 5; GSTO1 counter: 2; PREPL inh: -12; LYPLA1 confirm: 2

How did Cc1nc2c(C(=O)NCCc3ccccc3Cl)c[nH]n2c(=O)c1Cl do in these assays?
LYPLA1 inh: 18*; PME-1 primary: 12; Fam108B counter: 11; LYPLA2 inh: 13; GSTO1 counter: 4; PREPL inh: 12; LYPLA1 confirm: 16*

What do the screens show for `Cc1onc(-c2c(F)cccc2Cl)c1C(=O)NCc1ccc(S(N)(=O)=O)cc1`?
LYPLA1 inh: -1; PME-1 primary: -2; LYPLA2 inh: 7; PREPL inh: 3

What do the screens show for `Cc1ccc(-c2nnc(Nc3ccc4c(c3)OCO4)c3ccccc23)cc1S(=O)(=O)NCCO`?
LYPLA1 inh: 2; PME-1 primary: 8; Fam108B counter: 0; LYPLA2 inh: 2; GSTO1 counter: 1; PREPL inh: 33

Results for COc1ccc(C2=NO[C@@](CC(=O)O)(C(=O)Nc3ccc4c(c3)OCCO4)C2)cc1 ?
LYPLA1 inh: -2; PME-1 primary: 2; Fam108B counter: 0; LYPLA2 inh: -6; GSTO1 counter: 17; PREPL inh: 6

How did O=C(O)c1cccc(N/N=C/c2cc(Br)cc(Br)c2O)c1 do in these assays?
LYPLA1 inh: 24*; PME-1 primary: 58*; Fam108B counter: 18; LYPLA2 inh: 14; GSTO1 counter: 5; PREPL inh: 20; LYPLA1 confirm: 20*

How did Cn1c(=O)[nH]c2nnc(-c3ccc(Cl)c(Cl)c3)nc2c1=O do in these assays?
LYPLA1 inh: 14*; PME-1 primary: 14; Fam108B counter: 6; LYPLA2 inh: 3; GSTO1 counter: 2; PREPL inh: 4; LYPLA1 confirm: 24*

What do the screens show for `O=C(N/N=C/c1ccncc1)c1cc2c(ccc3ccccc32)o1`?
LYPLA1 inh: -16; PME-1 primary: -28; Fam108B counter: -9; LYPLA2 inh: -8; GSTO1 counter: -9; PREPL inh: -3

What do the screens show for `N#CCC(=O)Nc1ccc(C(=O)OCC(=O)Nc2ccc3ccccc3c2)cc1`?
LYPLA1 inh: -29; PME-1 primary: -53; LYPLA2 inh: -46; PREPL inh: -26

How did COC(=O)N1C(=O)[C@@](c2ccccc2)(C2CCCC2)N1C(=O)OC do in these assays?
LYPLA1 inh: 2; PME-1 primary: 23; Fam108B counter: 6; LYPLA2 inh: 0; GSTO1 counter: 8; PREPL inh: 10

What do the screens show for `COC(=O)c1cccc(NC(=O)CCc2c(C)noc2C)c1`?
LYPLA1 inh: -2; PME-1 primary: 2; LYPLA2 inh: 0; PREPL inh: 1

What do the screens show for `CCOC(=O)CCS(=O)(=O)c1ccc(-c2ccc(S(=O)(=O)CCC(=O)OCC)cc2)cc1`?
LYPLA1 inh: 1; PME-1 primary: 2; Fam108B counter: 0; LYPLA2 inh: 3; GSTO1 counter: 9; PREPL inh: 9

What do the screens show for `CN(CC(=O)NCc1cccs1)S(=O)(=O)c1cccc2cccnc12`?
LYPLA1 inh: 6; PME-1 primary: 16; Fam108B counter: 5; LYPLA2 inh: 6; GSTO1 counter: 7; PREPL inh: -7

Results for O=C1NC(=S)S/C1=C\c1coc2ccccc2c1=O ?
LYPLA1 inh: 17*; PME-1 primary: 4; Fam108B counter: 3; LYPLA2 inh: 7; GSTO1 counter: 21; PREPL inh: 6; LYPLA1 confirm: -2

What do the screens show for `COc1ccc(OC)c(NC(=O)C2CCC(CNc3c(N4CCC(C)CC4)c(=O)c3=O)CC2)c1` (stereo not given)?
LYPLA1 inh: 45*; PME-1 primary: -1; Fam108B counter: -2; LYPLA2 inh: 6; GSTO1 counter: 8; PREPL inh: 21; LYPLA1 confirm: 44*

How did COc1cccc(NC(=O)CN(C)C(=O)c2ccc(-n3cncn3)c([N+](=O)[O-])c2)c1 do in these assays?
LYPLA1 inh: -5; PME-1 primary: 0; LYPLA2 inh: 5; PREPL inh: 1

How did O=C(CCCCCCCCN1C(=O)c2ccccc2C1=O)N1CCOCC1 do in these assays?
LYPLA1 inh: -1; PME-1 primary: -4; Fam108B counter: -1; LYPLA2 inh: 3; GSTO1 counter: 6; PREPL inh: 6

How did O=C(Nc1ccncc1)c1ccc2c(c1)C(=O)N(C1CCCCC1)C2=O do in these assays?
LYPLA1 inh: 26*; PME-1 primary: -9; Fam108B counter: -1; LYPLA2 inh: 52*; GSTO1 counter: 1; PREPL inh: -1; LYPLA1 confirm: 31*

What do the screens show for `COc1ccccc1NC(=O)c1ccc(NC(=O)COC(=O)c2cncc(Br)c2)cc1`?
PREPL inh: 0

How did CCOC(=O)NC(=O)/C(C#N)=C\Nc1sccc1C(=O)OC do in these assays?
LYPLA1 inh: 20*; PME-1 primary: 26; Fam108B counter: 6; LYPLA2 inh: 31*; GSTO1 counter: 4; PREPL inh: 11; LYPLA1 confirm: 3

What do the screens show for `COc1ccc2nc(NC(=O)c3sc4nc(C)cc(C)c4c3N)sc2c1`?
LYPLA1 inh: 15*; PME-1 primary: 0; Fam108B counter: -4; LYPLA2 inh: 5; GSTO1 counter: 1; PREPL inh: 11; LYPLA1 confirm: 18*

What do the screens show for `O=C(C[C@H]1C/C=C\CC[C@H](Cc2ccc(F)cc2)C(=O)OC[C@@H]2CCCN2C1=O)N[C@H](CO)Cc1ccccc1`?
PREPL inh: 21
